# According to the OligoGym collection:
# What was measured:
# Assay in all cases: pooled miR-30 sensor sort-seq; sequence = guide strand
# Settings in all cases: shRNA
# SIRT4 = target: SIRT4
# SIX1 = target: SIX1
# SIRT7 = target: SIRT7
# SIRPD = target: SIRPD
# SLC20A1 = target: SLC20A1
# SLC22A7 = target: SLC22A7
# SLC25A25 = target: SLC25A25
# SLC25A5 = target: SLC25A5
# SLC25A3 = target: SLC25A3
# SLC25A41 = target: SLC25A41
# SLC50A1 = target: SLC50A1
# SLC6A18 = target: SLC6A18
# SLC6A3 = target: SLC6A3
# SLC6A17 = target: SLC6A17
# Also: reference of the scale not given here.
sequence,measurement,setting,value
TTGTGCACAAAATCAACCTTGT,sensor-assay potency score (higher = more potent),SIRT4,0.469
TTCTATTTACAAGTGTCCCTAG,sensor-assay potency score (higher = more potent),SIX1,0.0217
TTCAATGTACATGTTCCCGTGG,sensor-assay potency score (higher = more potent),SIRT7,0.307
TTGTAGATTAATTTCCGGTTTG,sensor-assay potency score (higher = more potent),SIRPD,-0.577
TTCTTCACCAGCACGCAGGGGA,sensor-assay potency score (higher = more potent),SIRT7,-0.0799
TGGGTACTTCTTTAGAACCTTC,sensor-assay potency score (higher = more potent),SIRT7,-0.762
TTCTCCTTGAAGCAGTAGCTGG,sensor-assay potency score (higher = more potent),SIX1,-1.4
AACAACTCCAGAAACAAGCTGC,sensor-assay potency score (higher = more potent),SIX1,-0.198
TTTCTGACCTGTAGTCTGGTAT,sensor-assay potency score (higher = more potent),SIRT4,-0.224
TTTATGCGCAAACAACTCCAGA,sensor-assay potency score (higher = more potent),SIX1,-1.43
AAATTGTAGATTAATTTCCGGT,sensor-assay potency score (higher = more potent),SIRPD,-0.422
TTCTTTAGAACCTTCAGGCTGG,sensor-assay potency score (higher = more potent),SIRT7,0.828
TATTGCAATCGGGAGCTTCTTC,sensor-assay potency score (higher = more potent),SIRT4,-0.488
TTGTTTTCGGTGTTCTCCCTTT,sensor-assay potency score (higher = more potent),SIX1,-0.196
TTTTGCTGACCTGAAAGTCAAC,sensor-assay potency score (higher = more potent),SIRT4,-1.46
ATACCTGCAAGGATGATCCCAC,sensor-assay potency score (higher = more potent),SIRT4,0.445
TTTTTCTGACCTGTAGTCTGGT,sensor-assay potency score (higher = more potent),SIRT4,0.35
TTGGTCATGCACCAGAGGCGTG,sensor-assay potency score (higher = more potent),SIRT7,-1.42
TTCTTTTACACGCTTGTGCACA,sensor-assay potency score (higher = more potent),SIRT4,-0.806
TGTAACTCTTTGACCTTCTCAG,sensor-assay potency score (higher = more potent),SIRT4,0.0606
TAACGCTTCTCCCTTTCTGAAG,sensor-assay potency score (higher = more potent),SIRT7,-1.56
TTGAGTACGCTCTCGTTCTTGT,sensor-assay potency score (higher = more potent),SIX1,-0.00831
TTTCTATTTACAAGTGTCCCTA,sensor-assay potency score (higher = more potent),SIX1,-0.676
TTAATTTCCGGTTTGGCCCTGT,sensor-assay potency score (higher = more potent),SIRPD,0.897
TGAACCACAAGACAGGTCCATT,sensor-assay potency score (higher = more potent),SIRPD,-1.29
TTGGATTCTGCTCAGTAACAAA,sensor-assay potency score (higher = more potent),SIRPD,-1.61
ATGACGTCATCACACTTCCCAT,sensor-assay potency score (higher = more potent),SIRT7,-1.31
TAGACGACCAAGTATTTGGCGT,sensor-assay potency score (higher = more potent),SIRT7,-0.403
TCCGTCACATCGAACACCCGCA,sensor-assay potency score (higher = more potent),SIRT7,-0.639
ATATTTGTGAAAGTCCACCATT,sensor-assay potency score (higher = more potent),SIX1,-0.953
TTCTTGTGCAGGTGGTCGCAGG,sensor-assay potency score (higher = more potent),SIX1,-1.02
TTTTCTGTCACCTAGACCCATC,sensor-assay potency score (higher = more potent),SLC20A1,-0.857
TAGCACAAGTAACACTTCCCTC,sensor-assay potency score (higher = more potent),SLC20A1,-0.562
TCTGAGTGGTCGTACTCCCAGC,sensor-assay potency score (higher = more potent),SLC22A7,-1.03
TTTATTTACAGAATCCTCCCCA,sensor-assay potency score (higher = more potent),SLC22A7,0.685
TGCATGAGCACCTTGAGCCTGT,sensor-assay potency score (higher = more potent),SLC25A25,-0.00686
TTCTTTTTGTCCAAACTCTTAA,sensor-assay potency score (higher = more potent),SLC25A25,-1.04
TGCAGTGTCATAGATACCGAAG,sensor-assay potency score (higher = more potent),SLC25A5,-1.43
TAAATCTGAAACTCTTGCCTTA,sensor-assay potency score (higher = more potent),SLC25A3,0.121
TTGCACTGCTCGAATACGGAGA,sensor-assay potency score (higher = more potent),SLC25A41,-0.376
TTCACAACTGTACTCTTCCACG,sensor-assay potency score (higher = more potent),SLC25A3,-0.783
TCACGAGCAATCTTCCGCCAGC,sensor-assay potency score (higher = more potent),SLC25A5,-0.904
TCTCTTGTCCACACCACCCAGG,sensor-assay potency score (higher = more potent),SLC25A5,-0.852
TCTCGCTGCAAGATCTGCCTGG,sensor-assay potency score (higher = more potent),SLC25A41,-0.421
TGCATGTACACCTTGGCTCTGT,sensor-assay potency score (higher = more potent),SLC25A41,-0.291
TAGACCTGCATGTACACCTTGG,sensor-assay potency score (higher = more potent),SLC25A41,-0.353
TACACCACATAGCTGATGCCAC,sensor-assay potency score (higher = more potent),SLC25A41,-0.548
TTGTATTTATCTTTGAAGGCGA,sensor-assay potency score (higher = more potent),SLC25A5,-0.168
TTATCTGCAGTGATCTGCTTGC,sensor-assay potency score (higher = more potent),SLC25A5,0.187
TTGCTTATCTGCAGTGATCTGC,sensor-assay potency score (higher = more potent),SLC25A5,-0.049
TTGTACAGTGCTTCAACAGTAC,sensor-assay potency score (higher = more potent),SLC25A3,0.043
TTCATCATACAAGACAAGCACA,sensor-assay potency score (higher = more potent),SLC25A5,-1.02
TTCTCTTGTCCACACCACCCAG,sensor-assay potency score (higher = more potent),SLC25A5,-1.25
TTTAAATCCAAGTCTCTTGAGG,sensor-assay potency score (higher = more potent),SLC25A3,-0.533
TGCCTTTGTATTGCTTATCTGC,sensor-assay potency score (higher = more potent),SLC25A5,-0.404
TATAATGCCTTTGTATTGCTTA,sensor-assay potency score (higher = more potent),SLC25A5,0.347
TTTGTATTGCTTATCTGCAGTG,sensor-assay potency score (higher = more potent),SLC25A5,-0.375
TTGTATTGCTTATCTGCAGTGA,sensor-assay potency score (higher = more potent),SLC25A5,-0.0407
TTCAAGGTTGTTGTCATGCATG,sensor-assay potency score (higher = more potent),SLC25A41,-1.11
TATTCCACAGAAGTAATTCTTG,sensor-assay potency score (higher = more potent),SLC25A41,-0.218
TACAAGACAAGCACAAAAGCAC,sensor-assay potency score (higher = more potent),SLC25A5,0.0644
AGATTTGTAGATCTTAACCAGG,sensor-assay potency score (higher = more potent),SLC25A5,-1.69
TTGCAGTGTCATAGATACCGAA,sensor-assay potency score (higher = more potent),SLC25A5,-0.793
TAGACAGCCAGGTCGGTGCAGG,sensor-assay potency score (higher = more potent),SLC25A41,-0.911
TTCATCACGAGCAATCTTCCGC,sensor-assay potency score (higher = more potent),SLC25A5,-0.132
TCCTGTGTCCAGTACCTGCTGT,sensor-assay potency score (higher = more potent),SLC25A41,-0.625
TTGTAGATCTTAACCAGGCAGT,sensor-assay potency score (higher = more potent),SLC25A5,-0.456
TTGCTTCCCATTTTCAACCAGT,sensor-assay potency score (higher = more potent),SLC25A5,-0.278
TTATCTTTGAAGGCGAAGTTAA,sensor-assay potency score (higher = more potent),SLC25A5,-1.05
ATACTCAGGAGCAATCTTGAGC,sensor-assay potency score (higher = more potent),SLC25A41,-0.858
TCTGCAGTGATCTGCTTGCTGG,sensor-assay potency score (higher = more potent),SLC25A5,-0.995
ATGGATAGGAAGTCAACCCGGC,sensor-assay potency score (higher = more potent),SLC25A5,-0.119
TATCTGATGACATTGGCCAGGT,sensor-assay potency score (higher = more potent),SLC25A5,0.271
TAGAGCAAGTGTTCTGAGGTTC,sensor-assay potency score (higher = more potent),SLC25A41,0.286
TCGGTAGATGATAATACCCTGC,sensor-assay potency score (higher = more potent),SLC25A5,-0.461
TTGGTGAAGTTCGTCTTGGAGG,sensor-assay potency score (higher = more potent),SLC25A41,-1.22
TTTGTAGATCTTAACCAGGCAG,sensor-assay potency score (higher = more potent),SLC25A5,-0.343
TGATTTAGTTTGAATCACCTTA,sensor-assay potency score (higher = more potent),SLC50A1,0.457
TAGAGCTTCTCCTGACGCGAGG,sensor-assay potency score (higher = more potent),SLC6A18,-1.31
TAGATGATGAAGATCAGCCCTG,sensor-assay potency score (higher = more potent),SLC6A3,-0.145
TTCTCGACCACACACTTCTCAT,sensor-assay potency score (higher = more potent),SLC6A17,-1.03
ATTAGTTGCTTTGAACCCCAGG,sensor-assay potency score (higher = more potent),SLC6A18,-0.521
TGAACAAGTAGATGAGTCCTTT,sensor-assay potency score (higher = more potent),SLC6A18,-0.149
TTTCCTGGTGAGACATACCAGG,sensor-assay potency score (higher = more potent),SLC6A3,-1.03
